This is an account of results in PubChem BioAssay (Tox21).

The nature of assay [1]: qHTS assay to identify small molecule antagonists of the estrogen receptor alpha (ER-alpha) signaling pathway using the BG1 cell line in the presence of 0.1 nM 17-beta-estradiol - cell viability counter screen (AID 1259241). Note: nearly all actives have a fitted effect of over 40% in size. Put shortly: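 Live-cell protease activity (CellTiter-Fluor fluorescence, 30 min) was read in the same wells after VM7Luc4E2 cells had been exposed to compounds with 0.1 nM 17beta-estradiol for 22 hr at 37C.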
On the technique in general: Quantitative high-throughput screening tests each substance at several concentrations.

In assay [2] the target is Androgen receptor (Homo sapiens) (UniProt P10275). The experiment in a line: qHTS assay to identify small molecule antagonists of the androgen receptor (AR) signaling pathway using the MDA cell line in the presence of 0.5 nM R1881 (AID 1259243). Note: nearly all actives have a fitted effect of over 50% in size. Put shortly:
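With R1881 held at 0.5 nM (final), compound effects on MMTV-luciferase expression in MDA-kb2 cells were scored by luminescence after a 16 hr, 37C incubation.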

The target of assay [3] is Estrogen receptor (Homo sapiens) (UniProt P03372). The experiment in a line: qHTS assay to identify small molecule antagonists of the estrogen receptor alpha (ER-alpha) signaling pathway using the BG1 cell line in the presence of 0.1 nM 17-beta-estradiol (AID 1259244). Note: nearly all actives have a fitted effect of over 50% in size. In short, it runs like this:
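Compounds were tested against 0.1 nM (final) 17beta-estradiol in VM7Luc4E2 cells, which express full-length ER-alpha and an ERE-luciferase reporter; luminescence was recorded following 22 h exposure.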

A short description of assay [4]: qHTS assay to identify small molecule HDAC inhibitors (AID 1259364). Note: potency is the fitted concentration of half-maximal effect.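 Note: wild-type HCT-116 cells with endogenous class I/II HDAC activity; nearly all actives have a fitted effect of over 45% in size.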 In short, it runs like this:
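Screening used wild-type human colon HCT-116 cells incubated overnight, dosed with compounds for 2 hours, and assayed with a homogeneous luminogenic HDAC I/II reagent for 30 minutes at room temperature.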

The nature of assay [5]: qHTS assay to identify small molecule HDAC inhibitors - cell viability counter screen (AID 1259365). Note: series mostly up to about 92 µM; nearly all actives have a fitted effect of over 50% in size. In short, it runs like this:
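HCT-116 (wild type), 1,500 cells/well, overnight 37C/5% CO2; compound in DMSO 2hr; CellTiter-Glo 30min RT; luminescence read.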

Assay [6] can be described thus: qHTS assay to identify small molecule agonists of the sonic hedgehog signaling (Shh) pathway - cell viability counter screen (AID 1259366). Note: nearly all actives have a fitted effect of over 50% in size. Put shortly: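 CellTiter-Fluor fluorescence read-out, 1 hr at 37C, added after 23hr compound exposure. Cells: 3T3 Gli1-Luc, an NIH/3T3 clone with stably integrated Gli1-Luc reporter, plated 4hr before compound.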
The nature of assay [7]: qHTS assay to identify small molecule antagonists of the sonic hedgehog signaling (Shh) pathway - cell viability counter screen (AID 1259367). Note: nearly all actives have a fitted effect of over 55% in size. Put shortly: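 Viability was read by CellTiter-Fluor fluorescence in the same wells, reagent added 23 hr into compound treatment and incubated 1 hr at 37C. The 3T3 Gli1-Luc reporter cells (2,000/well) received conditioned medium after compound and ran 24 hr.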

A short description of assay [8]: qHTS assay to identify small molecule agonists of the sonic hedgehog signaling (Shh) pathway (AID 1259368; calls by dose curve;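 note: NIH/3T3-derived 3T3Gli1-Luc cells carrying a stable Gli1-driven firefly luciferase reporter; series mostly up to about 92 µM; nearly all actives have a fitted effect of over 15% in size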). In short, it runs like this: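 Hedgehog pathway agonism scored by increased firefly luciferase luminescence in 3T3Gli1-Luc cells treated 24 hr at 37 C; detection used a 30 min room-temperature reagent incubation.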
Assay [9] is described as follows: qHTS assay to identify small molecule antagonists of the sonic hedgehog signaling (Shh) pathway (AID 1259369; calls by dose curve; note: nearly all actives have a fitted effect of over 45% in size; note: potency is the fitted concentration of half-maximal effect). In short, it runs like this:
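NIH/3T3 stable Gli1-Luc clone, 2,000 cells/well, 4hr settle; cpd + conditioned medium 24hr; Luc reagent 30min RT; luminescence.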

Assay [10] in a line: qHTS assay to identify small molecule agonists of the androgen receptor (AR) signaling pathway in the presence of an antagonist - cell viability counter screen (AID 1259379).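 Note: MDA-kb2 human breast cancer cells carrying an MMTV luciferase reporter; series mostly up to about 92 µM; nearly all actives have a fitted effect of over 25% in size.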 Put shortly:
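MDA-kb2 viability measured by CellTiter-Fluor fluorescence in the same wells as the luciferase signal; nilutamide 3.0uM final; 15-point compound titration; 16 hr at 37C.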

Assay [11] is described as follows: qHTS assay to identify small molecule agonists of the estrogen receptor beta (ER-beta) signaling pathway - cell viability counter screen (AID 1259380). Note: nearly all actives have a fitted effect of over 30% in size. In short, it runs like this: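 Measured: luminescence from CellTiter-Glo after 30 min at room temperature, added to wells already read for the LiveBLAzer FRET reporter (2 hr substrate); ER-beta-UAS-bla HEK293T cells had 16 hr compound treatment at 37C, 5% CO2.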

The target in assay [12] is Androgen receptor (Homo sapiens) (UniProt P10275). The experiment in a line: qHTS assay to identify small molecule agonists of the androgen receptor (AR) signaling pathway in the presence of an antagonist (AID 1259381; calls by dose curve; note: nearly all actives have a fitted effect of over 15% in size). In short, it runs like this: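 Luminescent ONE-Glo read, 30min at room temperature, follows 16hr compound exposure (15 concentrations) of MDA-kb2 cells at 37C, 0% CO2, with nilutamide added at 3.0uM final.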
Androgen receptor (Homo sapiens), sequence (P10275 whole entry, looked up): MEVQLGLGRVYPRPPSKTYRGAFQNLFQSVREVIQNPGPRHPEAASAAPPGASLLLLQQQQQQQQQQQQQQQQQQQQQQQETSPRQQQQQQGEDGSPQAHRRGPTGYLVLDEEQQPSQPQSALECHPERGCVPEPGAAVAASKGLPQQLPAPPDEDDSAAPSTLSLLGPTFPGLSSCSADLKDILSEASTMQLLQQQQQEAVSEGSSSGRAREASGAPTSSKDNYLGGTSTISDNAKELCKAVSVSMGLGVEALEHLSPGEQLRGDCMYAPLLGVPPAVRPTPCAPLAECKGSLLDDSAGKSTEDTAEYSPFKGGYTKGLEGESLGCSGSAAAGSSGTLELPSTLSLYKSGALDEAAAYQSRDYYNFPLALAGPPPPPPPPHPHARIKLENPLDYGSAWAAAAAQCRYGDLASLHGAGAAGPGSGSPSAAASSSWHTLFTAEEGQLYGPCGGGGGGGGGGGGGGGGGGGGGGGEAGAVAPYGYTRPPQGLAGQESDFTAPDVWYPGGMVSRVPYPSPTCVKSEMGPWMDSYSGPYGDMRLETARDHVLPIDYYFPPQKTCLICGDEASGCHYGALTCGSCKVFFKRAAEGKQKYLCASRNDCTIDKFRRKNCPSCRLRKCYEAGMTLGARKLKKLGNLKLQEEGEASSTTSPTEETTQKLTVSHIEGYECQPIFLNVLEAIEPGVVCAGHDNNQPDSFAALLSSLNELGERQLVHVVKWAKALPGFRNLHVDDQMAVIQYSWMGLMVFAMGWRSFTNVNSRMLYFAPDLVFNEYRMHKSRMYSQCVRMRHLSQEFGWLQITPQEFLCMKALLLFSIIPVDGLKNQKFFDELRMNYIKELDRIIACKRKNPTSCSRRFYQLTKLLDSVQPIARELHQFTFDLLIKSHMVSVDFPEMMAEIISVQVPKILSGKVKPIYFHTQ

Assay [13] in a line: qHTS assay to identify small molecule antagonists of the estrogen receptor beta (ER-beta) signaling pathway - cell viability counter screen (AID 1259382).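 Note: HEK293T cells carrying ER-beta-UAS-bla reporter stimulated with estradiol; series mostly up to about 92 µM; nearly all actives have a fitted effect of over 55% in size.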 Put shortly:
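Readout: luminescence, CellTiter-Glo, same wells as bla assay. System: ER-beta-UAS-bla GripTite HEK293T, 2% charcoal-stripped FBS. Exposure: compounds plus 1nM 17-beta-estradiol, 16 hr, 37C.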

Assay [14] concerns the target Estrogen receptor (Homo sapiens) (UniProt P03372). The experiment in a line: qHTS assay to identify small molecule agonists of the estrogen receptor alpha (ER-alpha) signaling pathway in the presence of an antagonist (AID 1259383; calls by dose curve; note: top concentration of the series differs between compounds; nearly all actives have a fitted effect of over 15% in size). In short, it runs like this: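 Quantitative HTS confirmation: compounds titrated at 15 concentrations onto estrogen-deprived VM7Luc4E2 cells carrying a four-ERE luciferase construct, with ICI-182,780 present at 10.0nM final. Signal is luminescence after 22hr exposure.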

Assay [15] addresses Thyrotropin receptor (Homo sapiens) (UniProt P16473). The experiment in a line: qHTS assay to identify small molecule antagonists of the thyroid stimulating hormone receptor (TSHR) signaling pathway (AID 1259385; calls by dose curve; note: nearly all actives have a fitted effect of over 20% in size). Put shortly: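 Antagonist mode: compound-treated TSHR-expressing HEK293 cells were stimulated with 1.5 ng/mL TSH (final) in presence of Ro20-1724 for 30 min at RT. HTRF cAMP detection after 1 h; each compound tested at 15 concentrations, triplicate.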

The nature of assay [16]: qHTS assay to identify small molecule antagonists of the androgen receptor (AR) signaling pathway using the MDA cell line in the presence of 0.5 nM R1881 - cell viability counter screen (AID 1259242). Note: nearly all actives have a fitted effect of over 45% in size. In short, it runs like this:
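Concentration-response screen of compounds for toxicity in MDA-kb2 reporter cells: 16 hr at 37C with 0.5 nM R1881, endpoint live-cell protease fluorescence measured in the reporter wells.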

Assay [17] is described as follows: qHTS assay to identify small molecule agonists or antagonists of the thyroid stimulating hormone receptor (TSHR) signaling pathway - wild type cell line counter screen (AID 1259384; calls by dose curve). Put shortly:
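Counter screen in untransfected Hek293: compounds (15-point titration, triplicate) plus phosphodiesterase inhibitor Ro20-1724 added after 18 h plating; 30 min RT. Intracellular cAMP via competitive d2/cryptate immunoassay, 1 h incubation.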

The target of assay [18] is Estrogen receptor beta (Homo sapiens) (UniProt Q92731). The experiment in a line: qHTS assay to identify small molecule agonists of the estrogen receptor beta (ER-beta) signaling pathway (AID 1259377; active = well fitted activation curve with a large enough effect in the signal ratio in the repeat runs, not every such curve was filed as active; the % refers to the signal ratio). Put shortly: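 Beta-lactamase reporter readout: fluorescence of LiveBLAzer B/G FRET substrate after 2 h at room temperature, following 16 h compound treatment of ER-beta-UAS-bla HEK293T cells at 37C in 2% charcoal-stripped FBS medium.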
Estrogen receptor beta (Homo sapiens), sequence (Q92731 whole entry, looked up): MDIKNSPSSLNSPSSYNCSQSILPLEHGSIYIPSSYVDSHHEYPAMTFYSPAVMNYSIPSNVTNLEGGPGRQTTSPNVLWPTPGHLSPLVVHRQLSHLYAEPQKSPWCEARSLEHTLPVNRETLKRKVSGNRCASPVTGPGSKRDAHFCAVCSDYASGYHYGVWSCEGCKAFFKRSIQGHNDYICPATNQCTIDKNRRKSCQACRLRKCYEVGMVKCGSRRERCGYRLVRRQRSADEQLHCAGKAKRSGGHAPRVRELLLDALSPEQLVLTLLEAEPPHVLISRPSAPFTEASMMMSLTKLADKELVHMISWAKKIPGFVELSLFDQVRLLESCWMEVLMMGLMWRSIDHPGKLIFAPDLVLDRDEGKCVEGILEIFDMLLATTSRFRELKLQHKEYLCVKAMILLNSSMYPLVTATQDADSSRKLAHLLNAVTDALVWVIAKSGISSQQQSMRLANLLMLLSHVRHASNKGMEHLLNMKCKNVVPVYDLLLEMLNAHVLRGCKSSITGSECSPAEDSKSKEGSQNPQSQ

The target is the same in assay [19]. The experiment in a line: qHTS assay to identify small molecule antagonists of the estrogen receptor beta (ER-beta) signaling pathway (AID 1259378; active = well fitted inhibition curve with a large enough effect in the signal ratio in the repeat runs, not every such curve was filed as active; the % refers to the signal ratio). Put shortly:
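Antagonist mode: compounds added to beta-lactamase reporter HEK293T ER-beta-UAS cells stimulated with E2 (1nM final), 16 hr at 37C. LiveBLAzer B/G FRET substrate, 2 hours room temperature, fluorescence read-out.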

Results filed as inconclusive are left out. Active and inactive are the calls of the source. Unless noted, calls come from the whole dose curve; as a rule, active = well fitted curve in the direction sought with a large enough effect in the repeat runs; inconclusive = weak or mixed curves; inactive = no such curve, though single readings can be large; an effect the other way counts as inactive or inconclusive.

Thyrotropin receptor (Homo sapiens), sequence (P16473 whole entry, looked up): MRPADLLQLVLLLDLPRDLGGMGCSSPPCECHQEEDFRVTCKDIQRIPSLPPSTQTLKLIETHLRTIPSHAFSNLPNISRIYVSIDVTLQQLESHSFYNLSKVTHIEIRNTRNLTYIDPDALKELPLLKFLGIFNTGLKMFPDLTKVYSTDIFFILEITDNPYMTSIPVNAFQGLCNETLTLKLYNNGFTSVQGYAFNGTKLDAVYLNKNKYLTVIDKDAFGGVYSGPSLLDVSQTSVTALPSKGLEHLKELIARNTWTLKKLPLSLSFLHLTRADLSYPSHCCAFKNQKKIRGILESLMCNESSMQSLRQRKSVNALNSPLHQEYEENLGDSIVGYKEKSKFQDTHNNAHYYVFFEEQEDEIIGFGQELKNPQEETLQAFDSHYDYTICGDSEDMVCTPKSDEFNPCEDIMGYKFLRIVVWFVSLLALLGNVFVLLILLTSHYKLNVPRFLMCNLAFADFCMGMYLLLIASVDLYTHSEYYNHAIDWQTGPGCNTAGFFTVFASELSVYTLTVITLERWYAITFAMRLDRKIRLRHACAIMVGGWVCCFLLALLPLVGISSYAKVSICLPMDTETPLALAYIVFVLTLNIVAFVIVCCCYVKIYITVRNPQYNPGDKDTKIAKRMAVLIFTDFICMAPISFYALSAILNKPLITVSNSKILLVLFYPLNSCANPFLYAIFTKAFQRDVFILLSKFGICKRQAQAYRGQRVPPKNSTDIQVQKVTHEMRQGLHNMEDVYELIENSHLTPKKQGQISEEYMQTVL
Estrogen receptor (Homo sapiens), sequence (P03372 whole entry, looked up): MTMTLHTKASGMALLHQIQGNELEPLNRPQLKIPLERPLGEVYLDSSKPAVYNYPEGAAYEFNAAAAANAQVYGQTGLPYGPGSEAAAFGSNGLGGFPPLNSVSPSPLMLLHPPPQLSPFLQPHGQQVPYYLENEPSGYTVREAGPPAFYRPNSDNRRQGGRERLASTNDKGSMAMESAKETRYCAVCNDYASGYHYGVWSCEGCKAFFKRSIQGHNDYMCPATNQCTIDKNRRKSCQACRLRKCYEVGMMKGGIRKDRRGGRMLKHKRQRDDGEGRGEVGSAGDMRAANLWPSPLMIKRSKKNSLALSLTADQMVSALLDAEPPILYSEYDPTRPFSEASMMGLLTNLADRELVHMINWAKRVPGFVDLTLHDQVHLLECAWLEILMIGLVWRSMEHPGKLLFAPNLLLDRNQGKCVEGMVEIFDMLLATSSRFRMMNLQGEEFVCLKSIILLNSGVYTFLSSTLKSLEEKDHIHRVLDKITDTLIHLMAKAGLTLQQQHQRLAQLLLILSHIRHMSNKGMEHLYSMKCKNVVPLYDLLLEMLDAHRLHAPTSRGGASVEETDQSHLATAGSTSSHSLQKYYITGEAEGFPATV

As for `C#CC(O)(C=CCl)CC` (centres undefined), the Potency result in assay [1], in [2], in [3], in assay [4], in assay [5] and in assay [6] was “inactive” throughout. The Potency entry in assay [7], in assay [8], in [9], in [10], in assay [11] and in [12] was “inactive” in each case. Further, the Potency entry in [13], in [14] and in [15] was “inactive” each time.

Consider `N#CC1(N=NC2(C#N)CCCCC2)CCCCC1`, for which the Potency result in assay [1], in assay [16], in assay [4], in assay [5], in assay [6] and in assay [8] was “inactive” throughout. Also, the Potency entry in [10], in assay [11], in [13] and in [15] was “inactive” throughout. In addition, the Potency in assay [9] was 21.7 µM (active). Besides, the result in assay [17] was inactive.

On to `Nc1cccc2ccccc12`, for which the Potency entry in [1], in [16], in [5], in assay [6], in assay [7] and in [8] was “inactive” in each case. The Potency entry in [10], in assay [11], in assay [13], in [14] and in assay [15] was “inactive” each time. For the same compound, in assay [17], the compound was called inactive.

Take `CCc1cnc(C2=NC(C)(C(C)C)C(=O)N2)c(C(=O)O)c1` (centres undefined): the Potency entry in [1], in assay [16], in [4], in assay [5], in [6] and in assay [7] was “inactive” each time. Besides, the Potency entry in assay [8], in assay [9], in assay [10], in assay [11], in assay [13] and in assay [15] was “inactive” in each case. Besides, the compound was called inactive in assay [17].

For `C=CCc1ccc(OC(=O)Cc2ccccc2)c(OC)c1`, the Potency result in assay [1], in [16], in [4], in assay [5], in assay [6] and in assay [8] was “inactive” throughout. Further, the Potency result in assay [9], in assay [18], in assay [19], in assay [10], in assay [11] and in assay [13] was “inactive” in each case. Moreover, in assay [17], the call was inactive.

Consider `COC1=CC(=O)O[C@@H](/C=C/c2ccc3c(c2)OCO3)C1`, for which the Potency result in assay [1], in assay [16], in assay [5], in assay [6], in [7] and in [8] was “inactive” throughout. Moreover, the Potency result in assay [10], in [13] and in assay [15] was “inactive” throughout. Moreover, the Potency in assay [4] is 23.3 µM (active). Also, in assay [17], the compound was classed as inactive.

Consider `CCOP(=O)(SC(C)CC)N1CCSC1=O` (centres undefined), for which the Potency entry in [1], in [16], in assay [4], in assay [5], in [6] and in assay [7] was “inactive” in each case. For the same compound, the Potency entry in assay [8], in [9], in [10], in assay [11], in assay [13] and in [15] was “inactive” each time. In addition, the compound was called inactive in [17].

`CCCC[P+](CC)(CCCC)CCCC` (tested in a mixture with another compound): the Potency result in assay [1], in assay [16], in assay [4], in [5], in assay [7] and in assay [8] was “inactive” throughout. The Potency result in assay [9], in [11], in [13] and in [15] was “inactive” in each case. Besides, the compound was called inactive in assay [17].

Turning to `CN(C)C(=O)Nc1cccc(OC(=O)NC(C)(C)C)c1`, the Potency entry in assay [1], in assay [16], in [5], in [6], in [7] and in assay [8] was “inactive” in each case. Further, the Potency result in assay [9], in [19], in [10], in assay [11], in assay [13] and in assay [14] was “inactive” each time. Moreover, in assay [15], the Potency entry was “inactive”. Besides, the result in assay [17] was inactive.
